Inconclusive results are not listed. Activity calls are given as the source filed them. Unless noted, the call rests on the fitted dose curve; in most records, active means well fitted curve in the direction sought with a large enough effect; inconclusive means small, poorly fitted or top-dose-only effect, or another doubt; inactive means no such curve, though single readings can be large; an effect the other way counts as inactive or inconclusive.
Key:
[1] = AP1 Signaling Pathway (AID 357; active means well fitted curve in either direction with a large enough effect, not every such curve was filed as active;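 further: ME-180 reporter cells stimulated with EGF at its EC50 level; on the % scale 0 is the no-effect control and ±100 the full control effect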); conditions: ME-180 AP-1-bla reporter, EGF-induced, beta-lactamase ratio, 5 h; at 7.69 µM (top of the series) unless noted
In short: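 Titration-series screen for positive or negative modulators of EC50 EGF-induced signaling in ME-180 cells carrying an AP-1-driven beta-lactamase reporter. After 5 hours at 37 degrees Celsius, CCF4 460nm/530nm emission ratio gave %Activity; AC50 values derived.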

[2] = target: Cytochrome P450 1A2 (Homo sapiens) (UniProt P05177); assay: p450-cyp1a2 (AID 410; calls by dose curve; further: potency means the concentration at half of the fitted maximal effect;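 on activity change, negative = inhibition: -100% = full effect of reference inhibitor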)
Chain of Cytochrome P450 1A2 (Homo sapiens) (P05177 whole entry, looked up): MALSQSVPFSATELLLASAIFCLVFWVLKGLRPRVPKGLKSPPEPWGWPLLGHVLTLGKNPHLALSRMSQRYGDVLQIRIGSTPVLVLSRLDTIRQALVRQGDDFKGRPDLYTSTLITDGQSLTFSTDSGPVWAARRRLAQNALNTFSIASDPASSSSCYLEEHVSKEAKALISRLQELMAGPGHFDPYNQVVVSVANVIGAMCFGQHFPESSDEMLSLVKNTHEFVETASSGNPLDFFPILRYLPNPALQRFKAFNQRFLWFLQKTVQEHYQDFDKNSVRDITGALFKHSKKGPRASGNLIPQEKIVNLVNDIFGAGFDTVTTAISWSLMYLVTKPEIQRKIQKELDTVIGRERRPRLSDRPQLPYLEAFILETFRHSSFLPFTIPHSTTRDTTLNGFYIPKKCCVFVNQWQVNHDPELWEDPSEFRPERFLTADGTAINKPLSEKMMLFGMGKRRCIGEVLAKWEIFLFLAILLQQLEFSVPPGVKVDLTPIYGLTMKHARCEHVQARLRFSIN
In short: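 O-Demethylation of luciferin 6' methyl ether by human CYP1A2 is monitored as luciferase luminescence. Substrate sits at Km (100uM); enzyme is 20nM. Values are scaled to 57 uM furafylline as maximal inhibition.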

[3] = NFAT Signaling Pathway (AID 444; active means well fitted curve in either direction with a large enough effect, not every such curve was filed as active;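 further: carbachol stimulus at about its EC50 of 1 µM final; on the % scale 0 is the no-effect control and ±100 the full control effect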); conditions: Jurkat NFAT-bla M1, carbachol, beta-lactamase ratio, 5 h; at 7.69 µM (top of the series) unless noted
In short: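 Jurkat cells with NFAT-driven β-lactamase reporter and co-expressed M1 receptor, stimulated with carbachol (final 1 uM, ~EC50), compound titration, 5 h at 37 °C. CCF4 loaded 1 h at RT; 460/530 nm ratio gave %activity and AC50.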

[4] = target: Glucocorticoid receptor (Homo sapiens) (UniProt P04150); assay: GR-GFP Redistribution (AID 450;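 active means compounds whose dose series gives a full or clear partial fitted curve of increased nuclear translocation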; further: potency means the concentration at half of the fitted maximal effect); conditions: U2OS GR-GFP nuclear translocation, laser cytometry, 2 h
Chain of Glucocorticoid receptor (Homo sapiens) (P04150 whole entry, looked up, the tested form may be a part): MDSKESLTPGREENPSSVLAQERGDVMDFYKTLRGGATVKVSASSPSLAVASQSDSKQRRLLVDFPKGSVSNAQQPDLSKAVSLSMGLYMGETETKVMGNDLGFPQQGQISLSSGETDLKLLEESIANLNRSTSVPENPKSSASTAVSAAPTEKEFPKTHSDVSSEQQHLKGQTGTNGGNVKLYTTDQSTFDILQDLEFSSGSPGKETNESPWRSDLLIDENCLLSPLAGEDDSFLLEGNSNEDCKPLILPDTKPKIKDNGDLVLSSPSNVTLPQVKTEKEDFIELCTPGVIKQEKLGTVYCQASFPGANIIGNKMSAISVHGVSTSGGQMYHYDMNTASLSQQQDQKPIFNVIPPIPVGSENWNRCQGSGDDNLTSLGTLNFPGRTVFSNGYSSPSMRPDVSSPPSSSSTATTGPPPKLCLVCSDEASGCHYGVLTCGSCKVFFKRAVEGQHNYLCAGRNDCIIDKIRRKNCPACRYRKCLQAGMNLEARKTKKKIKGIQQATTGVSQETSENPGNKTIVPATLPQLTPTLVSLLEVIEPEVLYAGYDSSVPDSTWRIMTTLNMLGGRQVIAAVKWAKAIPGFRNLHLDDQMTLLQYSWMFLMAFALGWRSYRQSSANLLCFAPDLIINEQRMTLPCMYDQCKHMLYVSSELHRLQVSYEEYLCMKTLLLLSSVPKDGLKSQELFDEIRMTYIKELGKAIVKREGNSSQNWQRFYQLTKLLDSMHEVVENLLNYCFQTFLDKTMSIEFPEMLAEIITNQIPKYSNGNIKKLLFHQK

[5] = target: Glucocorticoid receptor (Homo sapiens) (UniProt P04150); assay: GR-EFC Redistribution (AID 451; calls by dose curve; further: potency means the concentration at half of the fitted maximal effect); conditions: CHO-K1 GR-EFC translocation, beta-gal luminescence, 2 h
In short: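 CHO-K1 cells expressing nuclear EA and GR-ED fragments of b-gal; compounds titrated up to 46 uM final, 2 h at 37 C. GR nuclear translocation read as complemented b-gal luminescence after 1 h RT detection.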

[6] = target: Mitogen-activated protein kinase 10 (Mus musculus) (UniProt Q61831); assay: JNK3 AlphaScreen Assay (AID 530; active means well fitted curve in either direction with a large enough effect, not every such curve was filed as active;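 further: kinase came from lysate of stimulated human HepG2 cells; signal reports phosphorylation of biotinylated GST-cJun 1-79 at Ser73 with 10 µM ATP; on the % scale 0 is the no-effect control and ±100 the full control effect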)
In short: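 Activity was read by AlphaScreen after JNK3-containing HepG2 lysate (cytokine pre-activated) phosphorylated biotinylated GST-cJun with 10 uM ATP at room temperature. Phospho-Ser73 cJun antibody with Protein-A acceptor beads provided detection.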

[7] = target: 3',5'-cyclic-AMP phosphodiesterase 4B (Homo sapiens) (UniProt Q07343); assay: qHTS Assay for Inhibitors of PDE-IV (AID 607; active means well fitted activation curve with a large enough effect in the main read-out, with a control signal flat, not every such curve was filed as active; further: % of control where 0% means no effect)
Chain of 3',5'-cyclic-AMP phosphodiesterase 4B (Homo sapiens) (Q07343 whole entry, looked up): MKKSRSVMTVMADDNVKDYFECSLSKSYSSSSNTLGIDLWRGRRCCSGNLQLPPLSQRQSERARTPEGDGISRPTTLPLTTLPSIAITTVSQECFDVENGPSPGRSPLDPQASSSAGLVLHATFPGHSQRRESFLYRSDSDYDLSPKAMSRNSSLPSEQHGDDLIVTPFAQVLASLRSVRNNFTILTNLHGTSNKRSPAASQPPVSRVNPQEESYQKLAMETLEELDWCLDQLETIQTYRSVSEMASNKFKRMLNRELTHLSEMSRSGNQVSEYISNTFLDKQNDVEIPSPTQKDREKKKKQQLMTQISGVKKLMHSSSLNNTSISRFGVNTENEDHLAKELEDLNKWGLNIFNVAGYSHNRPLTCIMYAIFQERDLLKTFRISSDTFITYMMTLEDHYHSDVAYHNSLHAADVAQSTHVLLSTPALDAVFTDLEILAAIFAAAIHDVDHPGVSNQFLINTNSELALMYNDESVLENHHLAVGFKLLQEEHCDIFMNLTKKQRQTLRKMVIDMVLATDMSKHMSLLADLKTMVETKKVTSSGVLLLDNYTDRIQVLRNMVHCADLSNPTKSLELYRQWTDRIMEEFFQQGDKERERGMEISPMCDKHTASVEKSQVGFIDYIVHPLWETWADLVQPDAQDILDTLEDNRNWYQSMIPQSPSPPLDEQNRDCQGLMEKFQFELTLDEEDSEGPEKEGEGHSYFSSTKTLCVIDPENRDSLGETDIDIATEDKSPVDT
In short: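 Live HEK293 cells with a modified cyclic nucleotide-gated (CNG) channel report intracellular cAMP via membrane-potential dye fluorescence (ex 535/em 590 nm). Endogenous PDE-IV was targeted. Compounds were tested at up to 22.9 uM final; RO 20-1724 100 uM served as control.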

[8] = qHTS Assay for Identification of Small Molecule Antagonists for NFkB Signaling Pathway (AID 895; active means well fitted inhibition curve with a large enough effect in the signal ratio, with a control signal flat, not every such curve was filed as active; the % refers to the signal ratio; further: on the % scale 0 is the no-effect control and ±100 the full control effect)
In short: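 ME-180 NFkB-bla cells (beta-lactamase under NFkB response element), plated overnight, treated with compound then 10 pM TNF alpha (about EC50) for 5 hrs at 37 C. LiveBLAzer FRET read at 460/530 nm emission, 405 nm excitation.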

[9] = qHTS Assay for Identification of Small Molecule Agonists for Thrombopoietin (TPO) Signaling Pathway (AID 917); further: on the % scale 0 is the no-effect control and ±100 the full control effect
In short: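 Stimulation at the TPO EC50 (26 pM final) was used to detect activators. Ba/F3 mouse cells bearing human TPO receptor and a luciferase reporter under the Glycoprotein IIb promoter were exposed to compounds for 24 hrs at 37 C.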

[10] = target: Muscarinic acetylcholine receptor M1 (Rattus norvegicus) (UniProt P08482); assay: qHTS Assay for Antagonists of Acetylcholine Muscarinic M1 Receptor: Kinetic Measurement of Intracellular Calcium Response (AID 943);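 further: Fluo-4 calcium signal as peak divided by basal fluorescence over 4 min; nearly all actives have a fitted effect of over 75% in size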
Chain of Muscarinic acetylcholine receptor M1 (Rattus norvegicus) (P08482 whole entry, looked up): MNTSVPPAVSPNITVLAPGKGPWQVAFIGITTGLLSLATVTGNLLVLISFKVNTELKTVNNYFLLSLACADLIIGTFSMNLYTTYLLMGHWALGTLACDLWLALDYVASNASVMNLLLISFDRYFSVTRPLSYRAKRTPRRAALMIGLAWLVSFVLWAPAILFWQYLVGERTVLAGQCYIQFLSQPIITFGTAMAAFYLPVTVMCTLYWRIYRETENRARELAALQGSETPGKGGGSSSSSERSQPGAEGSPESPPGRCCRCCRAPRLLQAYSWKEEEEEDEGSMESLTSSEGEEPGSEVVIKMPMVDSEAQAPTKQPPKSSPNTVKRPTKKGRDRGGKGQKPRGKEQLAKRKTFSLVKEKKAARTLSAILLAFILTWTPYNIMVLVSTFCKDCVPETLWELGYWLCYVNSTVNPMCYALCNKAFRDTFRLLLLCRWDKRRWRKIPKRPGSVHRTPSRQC
In short: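 Antagonism is measured as inhibition of the carbachol-evoked calcium rise in CHO cells transfected with rat M1. Cells are dye-loaded, exposed to compound for 10 min, then stimulated with 100 nM carbachol (EC80).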

[11] = target: Muscarinic acetylcholine receptor M1 (Rattus norvegicus) (UniProt P08482); assay: qHTS Assay for Antagonists of Acetylcholine Muscarinic M1 Receptor: Measurement of IP-One Response (AID 944); further: nearly all actives have a fitted effect of over 75% in size
In short: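 Antagonist mode with rat M1 receptor transfected into CHO cells. Compound is added first for 10 min, carbachol at its EC80 follows for 30 min, and lysis reagents then allow TR-FRET detection of accumulated IP1.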

[12] = target: Pyruvate kinase (Leishmania mexicana) (UniProt Q27686); assay: qHTS Validation Assay for Inhibitors of Leishmania Mexicana Pyruvate Kinase (AID 945);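 further: 0% = DMSO only neutral control wells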
Chain of Pyruvate kinase (Leishmania mexicana) (Q27686 2-499 E452W): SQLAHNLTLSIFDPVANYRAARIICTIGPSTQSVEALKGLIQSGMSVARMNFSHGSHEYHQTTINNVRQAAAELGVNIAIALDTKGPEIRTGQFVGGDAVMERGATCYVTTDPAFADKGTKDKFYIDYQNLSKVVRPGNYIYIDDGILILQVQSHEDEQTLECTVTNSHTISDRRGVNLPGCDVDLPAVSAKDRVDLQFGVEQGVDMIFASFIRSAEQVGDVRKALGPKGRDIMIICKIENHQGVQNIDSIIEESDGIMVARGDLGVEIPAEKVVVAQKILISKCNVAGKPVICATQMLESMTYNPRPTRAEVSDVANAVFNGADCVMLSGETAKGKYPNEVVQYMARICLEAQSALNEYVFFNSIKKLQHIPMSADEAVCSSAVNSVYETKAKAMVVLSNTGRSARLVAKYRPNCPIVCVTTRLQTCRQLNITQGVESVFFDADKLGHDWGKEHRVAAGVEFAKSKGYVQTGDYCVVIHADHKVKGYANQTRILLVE
In short: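 Luminescent ATP detection (PKLight) after a 1 h room-temperature reaction of 0.2 nM LmPYK E451W mutant with 0.5 mM PEP and 0.1 mM ADP at pH 7.2. Activity is normalized to DMSO-only control wells.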

[13] = target: Pyruvate kinase PKM (Homo sapiens) (UniProt P14618); assay: qHTS Assay for Activators of Human Muscle Pyruvate Kinase (AID 954; active means well fitted curve in the direction sought with a large enough effect, not every such curve was filed as active;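 further: 0% = uninhibited enzyme and -100% = no enzyme or full thiadiazolimine inhibition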)
Chain of Pyruvate kinase PKM (Homo sapiens) (P14618 whole entry, looked up): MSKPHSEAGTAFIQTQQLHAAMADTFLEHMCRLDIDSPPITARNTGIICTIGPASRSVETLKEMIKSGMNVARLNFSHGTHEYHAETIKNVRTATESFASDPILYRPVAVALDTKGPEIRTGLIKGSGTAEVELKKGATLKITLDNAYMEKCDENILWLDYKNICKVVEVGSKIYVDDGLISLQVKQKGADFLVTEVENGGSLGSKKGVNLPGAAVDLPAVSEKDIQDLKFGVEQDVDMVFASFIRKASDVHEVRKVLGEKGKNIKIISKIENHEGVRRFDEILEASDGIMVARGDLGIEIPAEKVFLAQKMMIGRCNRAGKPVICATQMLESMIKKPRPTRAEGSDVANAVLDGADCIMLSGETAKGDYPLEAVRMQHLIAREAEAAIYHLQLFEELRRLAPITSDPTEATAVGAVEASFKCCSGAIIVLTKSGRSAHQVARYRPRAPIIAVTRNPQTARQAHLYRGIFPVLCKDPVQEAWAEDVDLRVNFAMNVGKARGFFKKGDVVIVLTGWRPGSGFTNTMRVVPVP
In short: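 Screening used highly purified human pyruvate kinase M2 under submaximal activity, with PEP at its Km and ADP below Km. After an hour at room temperature, ATP was read by luciferase luminescence.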

[14] = target: Alpha-galactosidase A (Homo sapiens) (UniProt P06280); assay: Counterscreen for Glucocerebrosidase Inhibitors: qHTS Assay for Human alpha-Galactosidase at pH 4.5 (AID 992); further: 0% is about no effect
Chain of Alpha-galactosidase A (Homo sapiens) (P06280 whole entry, looked up): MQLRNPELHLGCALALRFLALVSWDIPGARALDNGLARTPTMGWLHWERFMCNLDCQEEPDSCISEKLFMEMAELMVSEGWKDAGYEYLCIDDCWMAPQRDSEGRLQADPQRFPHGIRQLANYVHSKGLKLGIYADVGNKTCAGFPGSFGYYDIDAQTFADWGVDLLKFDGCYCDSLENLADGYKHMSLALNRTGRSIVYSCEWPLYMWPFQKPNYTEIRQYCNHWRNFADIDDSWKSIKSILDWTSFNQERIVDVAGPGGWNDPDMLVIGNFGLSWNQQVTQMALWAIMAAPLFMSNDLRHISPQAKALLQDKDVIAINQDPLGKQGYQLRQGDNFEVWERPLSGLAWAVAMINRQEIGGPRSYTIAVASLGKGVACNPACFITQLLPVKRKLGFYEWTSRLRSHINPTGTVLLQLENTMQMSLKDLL
In short: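 Each compound is preincubated briefly with 2 nM enzyme before substrate addition (80 uM); plates then sit 20 min at ambient temperature, are quenched with 1M NaOH/1M glycine, and read fluorometrically.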

[15] = target: alpha-glucosidase (Oryza sativa, rice) (UniProt Q653V4); assay: Counterscreen for Glucocerebrosidase Inhibitors: qHTS Assay for Rice alpha-Glucosidase at pH 5.0 (AID 997);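 further: 0% = full activity with enzyme and -100% = basal without enzyme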
In short: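 Endpoint fluorogenic assay at pH 5.0: compounds (0.7 nM to 77 uM) titrated against 4 nM rice enzyme and 400 uM 4-MU-alpha-glucoside for 20 min at room temperature; NaOH/glycine stop, read ex 365/em 440 nm, Hill-fitted AC50.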

[16] = target: Cytochrome P450 3A4 (Homo sapiens) (UniProt P08684); assay: qHTS Assay for Activators of Cytochrome P450 3A4 (AID 885); further: nearly all actives have a fitted effect of over 65% in size
Chain of Cytochrome P450 3A4 (Homo sapiens) (P08684 whole entry, looked up): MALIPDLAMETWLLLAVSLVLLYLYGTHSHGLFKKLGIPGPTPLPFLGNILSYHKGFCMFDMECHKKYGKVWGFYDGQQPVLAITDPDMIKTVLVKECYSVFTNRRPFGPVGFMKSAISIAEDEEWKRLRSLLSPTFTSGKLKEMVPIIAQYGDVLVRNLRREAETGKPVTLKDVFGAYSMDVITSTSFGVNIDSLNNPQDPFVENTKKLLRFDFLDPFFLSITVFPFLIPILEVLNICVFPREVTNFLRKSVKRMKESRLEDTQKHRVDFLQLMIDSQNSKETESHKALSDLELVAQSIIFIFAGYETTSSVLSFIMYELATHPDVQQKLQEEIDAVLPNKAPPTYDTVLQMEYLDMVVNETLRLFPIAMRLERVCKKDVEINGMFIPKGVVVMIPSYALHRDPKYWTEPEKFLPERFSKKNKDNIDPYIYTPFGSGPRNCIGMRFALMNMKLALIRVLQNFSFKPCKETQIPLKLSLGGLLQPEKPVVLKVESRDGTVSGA
In short: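 Using 20nM recombinant human CYP3A4 in potassium phosphate (200mM), substrate Luciferin-PPXE at 25uM, luminescent luciferin detection followed a 60-min RT NADPH reaction; data scaled to 57 uM ketoconazole.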

[17] = target: Cytochrome P450 2C19 (Homo sapiens) (UniProt P33261); assay: qHTS Assay for Inhibitors and Substrates of Cytochrome P450 2C19 (AID 899); further: nearly all actives have a fitted effect of over 60% in size; further: potency means the concentration at half of the fitted maximal effect
In short: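 Signal comes from luciferase acting on luciferin released by CYP2C19-mediated hydroxylation of Luciferin-H EGE, 10uM (KM). Assay mix: 5nM enzyme, 50mM KPO4; 60 min at 37C with NADPH regeneration. Data normalized against 57uM ketoconazole.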

[18] = target: Guanine nucleotide-binding protein G(i) subunit alpha-1 (Homo sapiens) (UniProt P63096); assay: qHTS Assay for Inhibitors of RGS12 GoLoco Motif Activity (Green Fluorophore) (AID 879);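 further: 0% = labeled peptide with Gαi1 and full inhibition = labeled peptide alone without protein; negative values mean loss of peptide binding seen as reduced polarization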
Chain of Guanine nucleotide-binding protein G(i) subunit alpha-1 (Homo sapiens) (P63096 whole entry, looked up): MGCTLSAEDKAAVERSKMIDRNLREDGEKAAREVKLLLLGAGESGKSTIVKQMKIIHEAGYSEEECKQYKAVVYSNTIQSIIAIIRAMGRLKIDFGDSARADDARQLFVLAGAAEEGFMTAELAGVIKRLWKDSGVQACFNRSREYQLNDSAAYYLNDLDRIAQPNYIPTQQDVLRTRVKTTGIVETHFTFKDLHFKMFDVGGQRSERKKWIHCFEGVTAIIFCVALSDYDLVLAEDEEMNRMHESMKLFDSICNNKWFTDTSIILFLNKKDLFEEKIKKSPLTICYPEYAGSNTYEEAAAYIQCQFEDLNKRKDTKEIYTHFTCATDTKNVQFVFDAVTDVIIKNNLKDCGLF
In short: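 A drop in FITC polarization marked displacement of the FITC-tagged RGS12 GoLoco peptide (10 nM) from Gαi1 (50 nM). Compounds were incubated 10 min at room temperature in Tris pH 7.5 buffer containing 150 mM NaCl, 0.1 mM GDP and 0.05% NP40; unlabeled peptide titration served as control.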

[19] = target: Cytochrome P450 2D6 (Homo sapiens) (UniProt P10635); assay: qHTS Assay for Inhibitors and Substrates of Cytochrome P450 2D6 (AID 891);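 further: luciferin methyl ether substrate demethylated by CYP2D6 with NADPH regeneration; on the % scale 0 is the no-effect control and ±100 the full control effect; nearly all actives have a fitted effect of over 60% in size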
In short: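 Luminescent read-out of luciferin formed by 5 nM human CYP2D6 demethylating 30 uM Luciferin-ME EGE (Km level) over 60 min at room temperature after NADPH regeneration addition. Data normalized to full inhibition by 1.43 uM quinidine.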

[20] = Stat Signaling Pathway (AID 446; active means well fitted curve in either direction with a large enough effect, not every such curve was filed as active); conditions: ME-180 (cervical carcinoma) SIE beta-lactamase reporter, IL-6 stimulated, 5 h; at 7.69 µM (top of the series) unless noted
In short: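 Overnight-plated ME-180 cells bearing a STAT Inducible Element beta-lactamase reporter; 5 h co-exposure to compound and 40 pM IL-6; values normalized to 300 pM IL-6 and 125 nM JAK inhibitor controls.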

Nc1c2c(nc3ccccc13)CCC[C@H]2O
active: Potency [2] 10 µM
inactive: activity change, negative = inhibition [1] 1.75% [at 38 µM] | activity change, negative = inhibition [3] 0.441% [at 38 µM] | Potency [4] > 46 µM | Potency [5] > 46 µM | Potency [6] | Potency [7] | Potency [8] | outcome [9] | Potency [10] | Potency [11] | outcome [12] | outcome [13] | outcome [14] | Potency [15]

O=C1C(=O)c2ccccc2C(O)=C1C(C1=C(O)c2ccccc2C(=O)C1=O)c1ccc(Cl)cc1
active: Potency [2] 3.98 µM | Potency [17] 3.98 µM
inactive: activity change, negative = inhibition [1] -18% | activity change, negative = inhibition [3] -12.1% | Potency [4] > 46 µM | Potency [5] > 9.22 µM | Potency [6] | Potency [7] | Potency [16]

COc1c2c(nc3ccccc13)O[C@@H]([C@@](C)(O)CO)C2
active: Potency [2] 15.8 µM
inactive: activity change, negative = inhibition [1] -14.5% [at 38 µM] | activity change, negative = inhibition [3] -2.6% [at 38 µM] | Potency [4] > 46 µM | Potency [5] > 46 µM | Potency [6] | Potency [7] | outcome [18] | Potency [8] | Potency [10] | Potency [11] | outcome [12] | outcome [13] | outcome [14] | Potency [15]

CCc1cccc2c3c([nH]c12)[C@](CC)(CC(=O)O)OCC3
inactive: activity change, negative = inhibition [1] 6.07% [at 38 µM] | Potency [2] | activity change, negative = inhibition [3] -5.71% [at 38 µM] | Potency [6] | Potency [7] | Potency [19] | Potency [17]

CCCC(c1cc(C(C)(C)C)c(O)cc1C)c1cc(C(C)(C)C)c(O)cc1C
inactive: activity change, negative = inhibition [1] 28.1% | activity change, negative = inhibition [2] -12.3% [at 2.29 µM] | activity, negative = inhibition [20] 4.1% | Potency [4] > 46 µM | Potency [5] > 9.22 µM | Potency [6] | Potency [7]

Nc1nc(Cl)nc2c1ncn2[C@@H]1O[C@@H](COP(=O)(O)OP(=O)(O)OP(=O)(O)O)[C@@H](O)[C@H]1O
inactive: activity change, negative = inhibition [1] 18.9% [at 38 µM] | Potency [2] | activity change, negative = inhibition [3] 9.46% [at 38 µM] | Potency [4] > 46 µM | Potency [5] > 46 µM | Potency [6] | Potency [7] | outcome [18] | Potency [8] | Potency [10] | Potency [11] | outcome [12] | outcome [13] | outcome [14] | Potency [15]

COc1cc2nc(N3CCN(C(=O)OCc4ccccc4)[C@H](C(=O)NC(C)(C)C)C3)nc(N)c2cc1OC
inactive: activity change, negative = inhibition [1] -7.79% [at 38 µM] | Potency [2] | activity change, negative = inhibition [3] 3.46% [at 38 µM] | Potency [4] > 46 µM | Potency [5] > 46 µM | Potency [6] | Potency [7] | outcome [18] | Potency [16] | Potency [8] | Potency [11] | outcome [12] | outcome [13] | outcome [14] | Potency [15]

OC[C@@H]1O[C@@H](n2cnc3c(NC4CCCCC4)ncnc32)[C@@H](O)[C@H]1O
inactive: activity change, negative = inhibition [1] -12.8% [at 38 µM] | Potency [2] | activity change, negative = inhibition [3] 1.85% [at 38 µM] | Potency [4] > 46 µM | Potency [5] > 46 µM | Potency [8] | Potency [10] | Potency [11] | outcome [12] | outcome [13] | outcome [14] | Potency [15]

COC(=O)[C@H](N)Cc1ccc(Cl)cc1
active: Potency [2] 3.16 µM
inactive: activity change, negative = inhibition [1] 4.51% [at 38 µM] | activity change, negative = inhibition [3] 3.08% [at 38 µM] | Potency [4] > 46 µM | Potency [5] > 46 µM | Potency [6] | Potency [7] | outcome [18] | Potency [16] | outcome [9] | Potency [11] | outcome [12] | outcome [13] | outcome [14] | Potency [15]

CNC(=O)[C@@H]1O[C@@H](n2cnc3c(N)ncnc32)[C@@H](O)[C@H]1O
inactive: activity change, negative = inhibition [1] -10.7% [at 38 µM] | Potency [2] | activity change, negative = inhibition [3] 6.42% [at 38 µM] | Potency [4] > 46 µM | Potency [5] > 46 µM | Potency [6] | outcome [18] | outcome [9] | Potency [10] | outcome [12] | outcome [13] | outcome [14] | Potency [15]

Cc1ccccc1CNc1ncnc2c1ncn2[C@@H]1O[C@@H](CO)[C@H](O)[C@@H]1O
inactive: activity change, negative = inhibition [1] 0.479% [at 38 µM] | Potency [2] | activity change, negative = inhibition [3] 10.4% [at 38 µM] | Potency [4] > 46 µM | Potency [5] > 46 µM | Potency [7] | outcome [9] | Potency [10] | Potency [11] | outcome [12] | outcome [13] | outcome [14] | Potency [15]

C[N+]1(CCC[N+]2(C)C[C@H]3[C@H](C2)[C@H]2C=C[C@@H]3CC2)CCOCC1 (some centres not stated)
inactive: activity change, negative = inhibition [1] 0.978% | Potency [2] | activity change, negative = inhibition [3] 1.42% | Potency [4] > 46 µM | Potency [6] | Potency [7]
